Measurements published in PubChem BioAssay AID463212 (Sanford-Burnham Center for Chemical Genomics, 2010).
Among all 330,000 compounds or so, about 4,400 (1.3%) were called active. Shown is part of a subset that was picked to be rich in actives. Values without a mark were called inactive.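 How the source made its calls: active means growth inhibition of the mutant yeast at or above 50%; inactive means the rest.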

Assay: growth inhibitors of tim23-1 mutant yeast, primary screen, luminescence, uHTS (AID 463212);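 further: temperature-sensitive mutant grown at 25 °C; plate controls were DMSO-treated mutant yeast for no effect and medium wells lacking yeast for full effect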
Conditions: S. cerevisiae tim23-1 growth, BacTiter-Glo luminescence, 24 h; at 20 µM; active compounds read high

Compound	inhibition
COC(=O)C1=C(c2ccc(Cl)c(C(F)(F)F)c2)C[C@@H]2CC[C@H]1N2C(=O)NC(C)C	21.8%
O=c1c2ccccc2nc(-c2ccccc2)n1-c1ccccn1	14.3%
COC(=O)C1=C(c2ccc(F)cc2OCc2ccccc2)C[C@@H]2CC[C@H]1N2C(=O)NCc1ccc(C(C)(C)C)cc1	19.7%
COC(=O)C1=C(c2cc3ccccc3s2)C[C@@H]2CC[C@H]1N2C(=O)NCc1cccc2ccccc12	34.5%
Cc1ccc(-c2nc3ccccc3c(=O)n2-c2ccc(Br)cn2)cc1	52.7% (active)
O=c1c2ccccc2nc(-c2ccc(Cl)cc2Cl)n1-c1ccncc1	35.9%
COc1ccc(N2C(=O)/C(=C/c3ccco3)C(=O)NC2=S)cc1	11.6%
Cc1cc2ccccn2c1C(C[N+](=O)[O-])c1c(F)cccc1Cl (stereo not given)	69.2% (active)
CCC(C)n1c(O)c(/C=N/Nc2nc3c(c(=O)n(C)c(=O)n3C)n2C)c(=O)[nH]c1=S (stereo not given)	1.46%
O=c1c2ccccc2nc(-c2ccco2)n1-c1ccc(Br)cn1	29%
COc1cccc(CN2CCCC(C(=O)c3ccccc3SC)C2)c1O (stereo not given)	8.13%
CC(=O)N1CN2CN(C(C)=O)CC(C(=O)c3ccc(Br)cc3)(C2)C1	0.81%
O=C1NC(=O)N(c2ccccc2)C(=O)/C1=C/c1ccc([N+](=O)[O-])s1	41.2%
COP(=O)(OC)C(NC(=O)c1ccc(C)cc1)C(Cl)(Cl)Cl (stereo not given)	-17.8%
COc1cccc(N2C(=O)NC(=O)/C(=C\c3ccc([N+](=O)[O-])s3)C2=O)c1	50.5% (active)
